This is an account of results in PubChem BioAssay AID651718 (The Scripps Research Institute Molecular Screening Center, 2012).

The whole screen tested about 360,000 compounds, of which about 2,700 (0.75%) were called active. The sample holds actives, similar compounds and a random draw of the others, so the mix is not that of the screen. Rule as the data show it: active = inhibition above about 4.5%; inactive = the rest.

This assay deals with Methionine sulfoxide reductase A (Bos taurus). As to the kind of experiment: inhibition of methionine sulfoxide reductase A – biochemical, absorbance, bovine, HTS, primary screen (AID 651718).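 Also: 0% = vehicle wells with enzyme and 100% = reference inhibitor wells.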 The following applies: purified bovine MsrA, absorbance read-out; at 15.5 µM; stronger effect = higher value.
As usually defined, the inhibition is the drop in the measured response relative to a control, in per cent. On to `C/C(=N\NC(=O)COc1c(C)cccc1C)c1cccs1`, for which the inhibition was -0.04% (inactive).
Next, `Cc1cccc2cc(C#N)c(N3CCCC3)nc12`: 7.71% (active).
Next, `COc1ccc(C)cc1NC(=O)CNCc1cccs1`: 1.1% (inactive).
The value for `CC(=O)C1=C(O)C(=O)N(c2cccnc2)C1c1ccc([N+](=O)[O-])cc1` (stereo not given) was 3.72% (inactive); that for `O=C(NC(Cc1ccccc1)C(=O)O)/C(=C\c1ccccc1)NC(=O)c1ccco1` (stereo not given) was -0.85% (inactive); that for `NS(=O)(=O)c1ccc2nc(NC(=O)CS(=O)(=O)c3ccc(F)cc3)sc2c1` was 0.94% (inactive).
For `COc1ccc(/C=C/C(=O)Nc2ccc(C34CC5CC(CC(O)(C5)C3)C4)cc2)cc1OC`, the inhibition is 2.4% (inactive).
The value for `CCC(=O)Nc1c(S(=O)(=O)c2ccccc2)c2nc3ccccc3nc2n1Cc1ccccc1` was 2.69% (inactive).
Next, `O=C(NCc1ccccc1)[C@@H]1CCCN1C(=O)[C@@H](NS(=O)(=O)c1ccc(F)cc1F)C1CCCCC1`: 0.41% (inactive).
The value for `O=C1[C@@H](c2ccccc2)[C@@H](c2ccccc2)N1c1ccccc1` was 0% (inactive); that for `COc1ccccc1Cc1c(-c2ccc(F)cc2)nc2ccc(C)cn12` was -0.14% (inactive).
Regarding `CC(C)C[C@H]1CN([C@@H](Cc2ccccc2)CN2CCC[C@@H]2CN2C(=O)C(=O)NC[C@@H]2Cc2ccc(O)cc2)C(=O)C(=O)N1CCc1ccccc1`, the inhibition is -0.32% (inactive).
Next, `CCCCOC(=O)CCCc1ccc([N+](=O)[O-])cc1[N+](=O)[O-]`: 4.36% (inactive).
The value for `O=C(OCc1cc2ccccc2[nH]c1=O)c1cccnc1` was -0.22% (inactive).
Next, `CC1=C(N2CCN(c3ncccn3)CC2)CCC1=O`: 0% (inactive); `O=C(N[C@H](C(=O)N1CCC[C@H]1C(=O)NCCc1ccccc1Cl)c1ccccc1)c1ccccc1`: -1.55% (inactive).
Turning to `O=C(Cc1ccccc1)Nc1ccc(NC(=O)c2cccnc2)cc1`, the inhibition is -0.64% (inactive).
On to `COC(=O)[C@]12C[C@H](CC(=O)N3CCN(C(=O)C4CC4)CC3)C(=O)N(Cc3ccc4c(c3)OCO4)C1=C[C@H](C(C)(C)C)O[C@@H]2C`, for which the inhibition was -0.48% (inactive).
The value for `Cc1nc2ccccc2n1CC(=O)N/N=C/c1cccs1` was 0.96% (inactive); that for `CSc1ccc(/C=C/C(=O)NC23CC4CC(CC(C4)C2)C3)cc1` was 3.33% (inactive).
The value for `CCn1cc(/C=C(\NC(=O)c2ccc(C)cc2)C(=O)NCCN2CCOCC2)c2ccccc21` was 4.67% (active); that for `CCn1ncc(Br)c1C(=O)Nc1cc(C)ccc1F` was 0.75% (inactive); that for `CCOc1cc(/C=C2\SC(N3CCCC(C)C3)=NC2=O)ccc1O` (stereo not given) was 3.02% (inactive).
The value for `N#Cc1c(N)nc2c3c(sc(=N)c2c1N)NC(=O)CC3c1ccccc1Cl` (stereo not given) was 6.25% (active).
As to `O=C(N/N=C/c1ccco1)c1ccc(C(=O)N/N=C/c2ccco2)o1`, the inhibition is 10% (active).
Take `C/C(=N\Nc1ccccc1)c1cccs1`: the inhibition is -0.47% (inactive).
For the molecule `CCCC(=O)N1CCC1(C)C(=O)NS(=O)(=O)c1ccc(Cl)cc1` (stereo not given), the inhibition is -0.68% (inactive).
Next, `CC(=O)c1ccc(N2CCN(C(=O)c3ccc4nc[nH]c4c3)CC2)cc1`: 4.75% (active).
The value for `C=CCNC(=S)NNC(=O)c1ccc(Br)o1` was -0.22% (inactive); that for `CC(C)C[C@H](NC(=O)CC1CCCC1)C(=O)N1CCC[C@H]1C(=O)NCc1ccccc1` was 0.9% (inactive).
The value for `CC1CCCN(c2cccc3c2S(=O)(=O)N(Cc2ccc(F)cc2)[C@@H](C)[C@H](c2ccccc2)O3)C1` (stereo not given in full) was 0.93% (inactive); that for `CSc1ccc(Oc2cccc3c2S(=O)(=O)N([C@H](C)c2ccccc2)C[C@@H](COCc2ccccc2)O3)cc1C` was 0.09% (inactive); that for `Cc1ccc(N2C(=O)CN=C2Nc2nc(C)cc(C)n2)cc1` was 6.56% (active).
In the case of `COc1ccc(CCNC(=S)NC(=O)/C=C/c2ccc(C)cc2)cc1OC`, the inhibition is 0.54% (inactive).
With `CN1CCCc2nc(-c3ccccc3)ccc21`, the inhibition is -0.16% (inactive).
Consider `CCOC(=O)/C=C/c1ccccc1O`, for which the inhibition is 1.24% (inactive).
Next, `CCN1C(=O)N[C@@H](CCc2ccccc2)C(C(=O)OC)=C1C`: 0.27% (inactive).
Turning to `COCc1cc(N2CCN(C(=O)OC(C)(C)C)C[C@@H]2C)ccc1N1CCN(Cc2ccccc2)[C@H](C)C1`, the inhibition is -0.33% (inactive).
The value for `CC1(C)N=C(c2ccccn2)C(C)(C)N1O` was 0.21% (inactive); that for `Cc1nc2ccccn2c(=O)c1NC(=O)c1ccc(Br)o1` was 2.43% (inactive); that for `CCC1SC2=NCCN2C1(O)c1ccc(Cl)cc1` (stereo not given) was -0.53% (inactive).
As to `CC(C(=O)Nc1ccccc1-c1ccccc1)N1CCOCC1` (stereo not given), the inhibition is 0.29% (inactive).
Regarding `CCCCCCCCN1C(=O)[C@@H](CC(=O)N2CCN(C(=O)OCC)CC2)C[C@@]2(C(=O)OC)C1=C[C@H](C1CCCC1)O[C@@H]2C`, the inhibition was 0.48% (inactive).
Next, `CCCOc1cccc(C(=O)NCCCNC(=O)c2cccnc2)c1`: -0.09% (inactive); `Cc1ccc(C(=O)N2CCCc3ccccc32)c(Cl)c1`: -0.31% (inactive).
Next, `O=C(CNC(=O)c1cccnc1)N/N=C/c1cc(Br)c(O)c(Br)c1`: 8.83% (active); `Cc1nnsc1C(=O)N/N=C/c1cccc(C(F)(F)F)c1`: -1.17% (inactive); `COC(=O)C1=C(C)N(Cc2ccccc2C(F)(F)F)C(=NCc2ccc(C(F)(F)F)cc2)NC1c1ccc(F)cc1` (stereo not given): -2.62% (inactive).
The value for `COC(=O)c1ccc(CN2C(=O)[C@]3(OCCC=C[C@H]3C)c3c(Br)cccc32)cc1` was 1.8% (inactive).
With `COC(=O)[C@]12C[C@H](CC(=O)NCc3ccc(C)o3)C(=O)N(CCC3=CCCCC3)C1=C[C@H](C(C)(C)C)O[C@@H]2C`, the inhibition is -0.16% (inactive).
Next, `CCN(CC)CC1(O)CCN(C(=O)c2ccc(Cl)c(Cl)c2)CC1`: -0.14% (inactive); `COc1cccc(CNC(=O)[C@H]2CCCN2C(=O)[C@H]2CCCN2C(=O)c2cc(F)cc(F)c2)c1`: 0.79% (inactive); `CSc1nnc(SCc2nc3sc(C(=O)O)c(C)c3c(=O)[nH]2)s1`: 0% (inactive).
In the case of `C[C@H](O)[C@@H]1C(=O)N2CCc3c([nH]c4c(-c5ccc6c(c5)OCO6)cccc34)[C@@H]2C[C@@H]1N(C)C(=O)c1ccco1`, the inhibition was -0.82% (inactive).
Next, `COc1ccc(-c2cc3ccc(OCc4nn[nH]n4)cc3oc2=O)cc1`: 6.87% (active); `COc1ccccc1C(=O)N1O[C@]23C=C[C@]14C[C@@H](O)CC[C@]4(C)C2CC[C@]1(C)[C@@H]([C@H](C)/C=C/[C@H](C)C(C)C)CC[C@H]13` (stereo not given in full): -0.78% (inactive).
For the molecule `CCCCc1cc(=O)oc2cc(C)cc(OCc3nn[nH]n3)c12`, the inhibition was 2.46% (inactive).
Turning to `O=C(Nc1cccc(F)c1)c1coc(=O)c(Br)c1`, the inhibition is 5.37% (active).
Next, `CC(C)OCCCNC(=O)CNC(=O)c1cccs1`: 0.37% (inactive).
Next, `CC(C)[C@@H](C)/C=C/[C@@H](C)[C@H]1CC[C@@H]2[C@]1(C)CCC1[C@]23C=C[C@]2(C[C@@H](O)CC[C@]12C)N(c1ccc([N+](=O)[O-])cn1)O3` (stereo not given in full): -1.75% (inactive); `O=C(NCCc1nnc2ccc(SCC(=O)N3CCOCC3)nn12)c1ccccc1`: -0.18% (inactive); `Cc1ccc(C(=O)N/N=C/c2sc(=O)n(Cc3cccc(C(=O)O)c3)c2Cl)cc1`: 6.02% (active).
The value for `Cc1cc(Br)cn2c(Cc3ccccc3C(F)(F)F)c(-c3ccc(C#N)cc3)nc12` was -0.24% (inactive).
As for `Cc1ccc(S(=O)(=O)Nc2nc(C)cc(-n3nc(C)cc3C)n2)cc1`, the inhibition was -0.42% (inactive).
The value for `N#Cc1ccc(OCCCN2CCC(C(O)(c3ccccc3)c3ccccc3)CC2)c(F)c1` was 2.13% (inactive); that for `Nc1[nH]c(C(=O)c2ccc(Br)cc2)c(-c2ccc3c(c2)OCO3)c1C(=O)NCCc1c[nH]c2ccccc12` was 1.06% (inactive); that for `Cc1[nH]c2ccccc2c1/C=N/NC(=O)CNC(=O)c1ccc2c(c1)OCO2` was 2.56% (inactive).
The value for `CC(=O)N1N=C(c2ccncc2)OC1(Cc1ccccc1)Cc1ccccc1` was 11.8% (active).
For the molecule `COc1ccc(CN2CCC(C)(Oc3cccc(F)c3)C2)c2ccccc12` (stereo not given), the inhibition is 0.31% (inactive).
Turning to `CCCN1C(=O)c2[nH]nc(-c3ccccc3)c2C1c1ccccc1` (stereo not given), the inhibition was 0.64% (inactive).
For `NC(=O)c1ccc(Nc2ccc3c(c2)CCC3)c([N+](=O)[O-])c1`, the inhibition was 13.9% (active).
The value for `Cc1c(Cl)c([N+](=O)[O-])nn1Cc1ccc(C(=O)N/N=C\c2cc(Cl)ccc2O)o1` was 0.28% (inactive).
Next, `COc1ccc(/C=C/C(=O)Nc2cccnc2)cc1OC`: 5.32% (active).
The value for `Cc1sc2c(c1C)c(=O)n(-c1ccccc1)c1nncn21` was 0.74% (inactive); that for `CC(C)Cc1oc(C(=O)O)cc1CN` was -1.34% (inactive).
Take `CN1CCCCC(NC(=O)C(C)(C)C)C1=O` (stereo not given): the inhibition was 0% (inactive).
Next, `NCCCCCC(=O)N/N=C/c1ccc2nccnc2c1`: 4.64% (active); `CC(C)(C)C(c1nc2ccccc2[nH]1)n1c(Cc2csc3ccccc23)nc2ccccc21` (stereo not given): -0.41% (inactive); `CC(=O)Nc1ccc(/C=N/NC(=O)c2cccs2)cc1`: 5.38% (active).
The value for `Nc1ncnc2c1ncn2C1OC(CO)CC1O` (stereo not given) was 1.51% (inactive); that for `Cc1ccc(S(=O)(=O)Oc2ccc(/C=N/NC(=O)c3c(Cl)cnn3C)cc2)cc1` was 0.98% (inactive).
Next, `C[N+](C)(C)CCOP(=O)([O-])OC[C@H](O)CO`: 0.34% (inactive); `CC1=NNC(=O)C1CCC(=O)N/N=C\c1ccc(Cl)c(Cl)c1` (stereo not given): 0.26% (inactive).
As to `Cc1ccc(C(=O)NC2CCCC(C)C2C)cc1S(=O)(=O)N1CCCCC1` (stereo not given), the inhibition is -0.29% (inactive).
Next, `Cc1cc(=O)oc2c3c(cc(OCC(=O)NCc4ccccn4)c12)OC(C)(C)CC3`: 2.4% (inactive).
